From PubChem
TDP1 cell CPT: DT40-hTDP1 cell growth loss with CPT | chicken DT40 Tdp1-/-;hTDP1 cells + 20 nM CPT, ATP luminescence, 48 h | Potency, µM (series often up to 46.2 µM), inactives show top-dose activity change, negative = growth inhibition, hits mostly inhibitors | actives 12% (n = 420,000) | AID 686979; note: potency is the fitted concentration of half-maximal effect; nearly all actives have a fitted effect of over 55% in size
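Chicken DT40 Tdp1-/- cells stably complemented with human TDP1 were seeded at 400 cells/well in medium containing 20 nM camptothecin, exposed to pin-transferred compounds, and grown at 37 °C for at least 48 hr. Viability was read as ATP luminescence.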
DT40 TDP1 no CPT: qHTS for Inhibitors of human tyrosyl-DNA phosphodiesterase 1 (TDP1): qHTS in cells in absence of CPT. Potency, µM (highest dose often 46.2 µM), for the others: top-dose activity change, negative = growth inhibition, usual class: inhibitors. AID 686978, 2013. actives 15% (n = 420,000). DT40 Tdp1-/- hTDP1 cells, no CPT, ATP luminescence, 48 h; note: potency is the fitted concentration of half-maximal effect; nearly all actives have a fitted effect of over 55% in size
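Stably hTDP1-transfected Tdp1-null chicken DT40 cells were treated with library compounds minus camptothecin and grown for at least 48 hr at 37 °C, after which cellular ATP was quantified by luminescence.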
RORgamma inh: inhibitors of mouse ROR gamma transcriptional activity. Potency, µM (series often up to 53.6 µM), for inactives: at the top dose activity change, negative = inhibition, actives largely listed as inhibitors. P51450. Drosophila S2 Gal4-RORgamma UAS-luciferase reporter, 20 h. actives 5.4% (n = 310,000); note: potency is the fitted concentration of half-maximal effect; nearly all actives have a fitted effect of over 60% in size
Target sequence (P51450 whole entry, looked up, the tested form may be a part): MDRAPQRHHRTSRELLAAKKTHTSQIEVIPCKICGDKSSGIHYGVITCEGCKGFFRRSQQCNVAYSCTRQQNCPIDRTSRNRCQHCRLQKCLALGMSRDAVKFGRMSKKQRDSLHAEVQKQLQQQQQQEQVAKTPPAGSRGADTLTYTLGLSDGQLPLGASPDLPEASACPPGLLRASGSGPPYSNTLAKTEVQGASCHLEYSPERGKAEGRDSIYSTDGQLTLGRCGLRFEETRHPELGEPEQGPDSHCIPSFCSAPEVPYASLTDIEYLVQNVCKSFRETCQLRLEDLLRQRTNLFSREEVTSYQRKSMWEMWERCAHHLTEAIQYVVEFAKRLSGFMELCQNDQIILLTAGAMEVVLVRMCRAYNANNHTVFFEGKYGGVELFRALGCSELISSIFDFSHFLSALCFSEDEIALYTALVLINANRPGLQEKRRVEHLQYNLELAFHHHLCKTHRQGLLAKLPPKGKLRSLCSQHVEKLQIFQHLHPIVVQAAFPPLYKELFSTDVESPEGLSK
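Compounds are pin-transferred onto Drosophila Schneider cells expressing a copper-inducible Gal4–ROR gamma transactivation domain fusion. After 1 hr, copper sulfate is added to 700 uM final; luciferase is read 20 hr later.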
IL1B secr inh: blocks inflammasome-driven IL-1 beta release; activity change, % at 57.5 µM; THP-1 LPS/ATP IL-1B secretion, AlphaLISA, 16 h; stronger effect = lower value; AID 743279; actives 4.7% (n = 360,000); in the data active = activity change below about -50%; inconclusive = mostly about -30% to -49%
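Secreted IL-1B measured by AlphaLISA bead assay after 16 h compound exposure of THP-1 cells; compounds (final up to 57.5 uM) added 1 h before LPS (250 ng/mL) and ATP (1.25 mM) stimulation; lower signal means less secretion.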
Gal4-VP16 FLuc: Gal4-VP16 reporter inhibition counter-screen; Drosophila S2 Gal4-VP16 UAS-luciferase, luminescence, 20 h; Potency, µM (highest dose often 53.6 µM), for the others: top-dose activity, negative = inhibition, hits mostly inhibitors; actives 3.5% (n = 310,000); AID 2546;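 note: Gal4-VP16 expression switched on by copper sulfate through the metallothionein promoter; potency is the fitted concentration of half-maximal effect; nearly all actives have a fitted effect of over 50% in size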
ELG1 DNA repair: ELG1-dependent DNA repair inhibition; actives 2.3% (n = 330,000); Potency, µM (top dose mostly 46.1 µM), inactives show at the highest dose activity change, negative = inhibition, hits mostly inhibitors; HEK293T ELG1-luciferase reporter, luminescence, 16 h; DNA damage induced by 5-fluorouridine; note: potency is the fitted concentration of half-maximal effect; nearly all actives have a fitted effect of over 55% in size
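DMSO vehicle served as the neutral condition. Each well held 2,000 cells given 5-fluorouridine plus compound; after 16 hr at 37 °C/5% CO2, ONE-Glo was added and luciferase measured 30 min later.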
Numbers without * were called inactive; [ ] = another dose, or the depositor's remark. This is a sample that favours compounds with a hit; in the whole collection about 21% have one here. Unless noted, calls come from the whole dose curve; as a rule, active = well fitted curve in the direction sought with a large enough effect; inconclusive = small, poorly fitted or top-dose-only effect, or another doubt; inactive = no such curve, though single readings can be large; an effect the other way counts as inactive or inconclusive. % is set by controls: 0 for no effect and ±100 for the full control effect.

Cc1noc(-c2ccccc2)c1NC(=O)Nc1ccc2nc([C@H]3C[C@H](O)[C@@H](CO)O3)[nH]c2c1 was read as TDP1 cell CPT 0%, DT40 TDP1 no CPT 12% and IL1B secr inh 0.
Screening Cc1ccc(-c2csc3nc(CN(C)Cc4ccccc4)[nH]c(=O)c23)cc1 returned TDP1 cell CPT inconclusive, DT40 TDP1 no CPT 26µM*, RORgamma inh 1.3µM*, IL1B secr inh 31, Gal4-VP16 FLuc 6.3µM* and ELG1 DNA repair -12%.
For CCN1C(=O)[C@H]2[C@H]3CN=C(SCC4CC4)N3[C@@](CC)(C(=O)OC)[C@H]2C1=O the results were TDP1 cell CPT 1%, DT40 TDP1 no CPT -6%, IL1B secr inh 16 and ELG1 DNA repair 21%.
`CCCSc1ncc(Cl)c(C(=O)Nc2sc3c(c2C(=O)OC)CCCC3)n1` gave TDP1 cell CPT 5% and DT40 TDP1 no CPT 17%.
Screening Cc1cc(NC(=O)CSc2nc(C3CC3)nc3sc4c(c23)CCC(C)C4)no1 (stereo unspecified) returned TDP1 cell CPT 16µM*, DT40 TDP1 no CPT 18µM* and IL1B secr inh 24.
COc1ccc(C2=Nc3ccccc3C2(O)CCN2C(=O)c3ccccc3C2=O)cc1 (stereo unspecified) was read as TDP1 cell CPT -14%, DT40 TDP1 no CPT -23% and IL1B secr inh 21.
Cn1c(CSCc2ccc(Cl)cc2)n[nH]c1=S was read as TDP1 cell CPT 26%, DT40 TDP1 no CPT -10%, RORgamma inh 2.8µM*, IL1B secr inh -29, Gal4-VP16 FLuc 13µM* and ELG1 DNA repair -17%.
`O=C(COc1ccc(Br)cc1Cl)NC(=S)N1CCc2ccccc21` gave TDP1 cell CPT -18%, DT40 TDP1 no CPT -7%, RORgamma inh 0.79µM*, IL1B secr inh 47, Gal4-VP16 FLuc 0.71µM* and ELG1 DNA repair inconclusive.
Screening CCOc1ccc(CCN2C(=S)N([C@@H](CC(C)C)CN3CCCC3CN3C(=S)NC[C@@H]3Cc3ccc(O)cc3)C[C@@H]2Cc2ccc(O)cc2)cc1 (stereo partly specified) returned TDP1 cell CPT 6.5µM*, DT40 TDP1 no CPT 6.5µM* and IL1B secr inh -71*.
`Cc1cccc(Cc2nc3ccccc3[nH]2)c1` gave TDP1 cell CPT -20%, DT40 TDP1 no CPT inconclusive and IL1B secr inh -17.
For Cn1ccc2c(OCC(=O)Nc3ccc(OC(F)(F)F)cc3)cccc2c1=O the results were TDP1 cell CPT 12µM* and DT40 TDP1 no CPT 7.3µM*.
`Cc1cccc(CCN(C(=O)Cc2cccs2)C(C(=O)NC2CCCCC2)c2cccnc2)c1` (stereo unspecified) gave TDP1 cell CPT 5.8µM*, DT40 TDP1 no CPT inconclusive, RORgamma inh 14%, IL1B secr inh inconclusive, Gal4-VP16 FLuc inconclusive and ELG1 DNA repair 3%.
`COc1ccc(NCc2nnc3n2CCCCC3)c(OC)c1` gave TDP1 cell CPT -5% and DT40 TDP1 no CPT 4%.
CC(=O)NCCNC(=O)C1Cc2c(-c3ccccc3)ccnc2O1 (stereo unspecified) was read as TDP1 cell CPT -18%, DT40 TDP1 no CPT -7% and IL1B secr inh 9.
CC(=O)N1CCN(c2ccc(NC(=O)c3ccccc3C)cc2)CC1 was read as TDP1 cell CPT 5%, DT40 TDP1 no CPT 9%, RORgamma inh 7%, IL1B secr inh -7, Gal4-VP16 FLuc -8% and ELG1 DNA repair inconclusive.
`CC(NC(=O)c1c2c(nc3ccccc13)C(=O)N(C1CCCCC1)C2)c1ccccc1` (stereo unspecified) gave TDP1 cell CPT 16µM* and DT40 TDP1 no CPT 18µM*.
`COC(=O)[C@]1(C)N[C@H](c2ccc(-c3ccc(Cl)c(Cl)c3)c(OC)c2)[C@@H]2C(=O)N(C)C(=O)[C@@H]21` gave TDP1 cell CPT 9.2µM*, DT40 TDP1 no CPT 7.3µM*, IL1B secr inh -13 and ELG1 DNA repair inconclusive.
`COC(=O)CCC(=O)N1CCCC(CO)(Cc2ccccc2F)C1` (stereo unspecified) gave TDP1 cell CPT -3%, DT40 TDP1 no CPT -13%, RORgamma inh -8%, IL1B secr inh 17, Gal4-VP16 FLuc -9% and ELG1 DNA repair -3%.
Cc1cccc(/C=N/NC(=O)c2cccc(NC(=O)c3ccccc3)c2)n1 was read as TDP1 cell CPT -1%, DT40 TDP1 no CPT -13%, RORgamma inh -17%, IL1B secr inh 32, Gal4-VP16 FLuc -4% and ELG1 DNA repair -2%.
CCn1c(=O)c2cc(C(=O)Nc3cc(OC)c(OC)c(OC)c3)sc2c2ccccc21 was read as TDP1 cell CPT 9.2µM* and DT40 TDP1 no CPT 6.5µM*.
`Cn1c(Cc2ccccc2)[n+](C)c2ccccc21` gave TDP1 cell CPT inconclusive, DT40 TDP1 no CPT 15µM*, RORgamma inh -25%, IL1B secr inh 37, Gal4-VP16 FLuc -5% and ELG1 DNA repair inconclusive.
For O=S(=O)(O)c1cc(O)c2c(N=Nc3ccc(Nc4ccccc4)c4c(S(=O)(=O)O)cccc34)cc(S(=O)(=O)O)cc2c1 the results were TDP1 cell CPT 19µM*, DT40 TDP1 no CPT 13µM*, RORgamma inh inconclusive and Gal4-VP16 FLuc -8%.
For CCc1ccc(NC(=O)C2CCCN(S(=O)(=O)c3ccc(F)cc3)C2)cc1 (stereo unspecified) the results were TDP1 cell CPT 8.2µM* and DT40 TDP1 no CPT 7.3µM*.
For Cc1ccc([N+](=O)[O-])cc1NC(=O)Nc1ccc(S(N)(=O)=O)cc1 the results were TDP1 cell CPT 3%, DT40 TDP1 no CPT -20%, RORgamma inh 7%, IL1B secr inh -15, Gal4-VP16 FLuc 1% and ELG1 DNA repair 19%.
`CC(=O)c1cccc(-c2ccnc3c2CC(C(=O)NCc2ccc(F)c(F)c2)O3)c1` (stereo unspecified) gave TDP1 cell CPT 4.1µM*, DT40 TDP1 no CPT 4.1µM* and IL1B secr inh 61.
CCN(CC)S(=O)(=O)c1cccc(NC(=O)c2cc(=O)[nH]c3ccccc23)c1 was read as TDP1 cell CPT inconclusive, DT40 TDP1 no CPT inconclusive, RORgamma inh inconclusive, IL1B secr inh 10, Gal4-VP16 FLuc -9% and ELG1 DNA repair inconclusive.
